# Molecular target: SOHLH2
# Test: pooled miR-30 sensor sort-seq; sequence = guide strand
# Conditions: shRNA
# Further: reference of the scale not given here.
row,Sequence,sensor-assay potency score (higher = more potent)
1,TATCGTGTCTACATGGATCTTC,0.657
2,TTCTCGAACTCTGACAACGAAG,-1.44
3,TATATTTCACATAATCAACTGT,0.64
4,TAGATTGTCAAACTGCGCCCAG,-0.465
5,TTGATGGAACTCTCACAGCTTC,-0.632
6,TTCAGTTAAAGCAATATCCATT,-0.431

# Molecular target: SORCS2
# Test: as above
# Conditions: shRNA
row,Sequence,sensor-assay potency score (higher = more potent)
1,TTCTTCTTTATATTCCACCAGC,-0.916
2,TTTTACTCAACAAGGAGCGGGT,-0.478
3,TTGAGGACAACTTGTAGGGTGG,-0.426
4,TAGAGCTTGCTCTCCTTTGTGT,0.276
5,TAGAAATTGTCGATGACGGTGG,0.449
6,TTCTTTATATTCCACCAGCTGT,-1.25
7,TAGACTTACACTAACATCCCTG,0.646
8,TTACTCAACAAGGAGCGGGTGC,-0.482
9,TTTCCTTTTGAACTTGTAGAGG,-1.02
10,TTTGGTCACTCGCTCTTGCAGA,-0.75
11,AAAGAAGATGTAATCGTCCTGC,0.216
12,TATTCCTATAGACTTACACTAA,-0.686

# Molecular target: SOX21
# Test: as above
# Conditions: shRNA
row,Sequence,sensor-assay potency score (higher = more potent)
1,TTCTATGTACATACAAACCGGG,-0.494
2,ATGAACAGAGTGATAGTCGGAT,0.0793
3,TAAATTAGAAGGTCACACTAGA,0.55
4,TTAAATTAGAAGGTCACACTAG,0.0223
5,TCTATGTACATACAAACCGGGC,-1.15
6,TAATCTTCGATAAAATTGCGAT,-0.606
7,TTTGAGTCTAAAGTCGACTCAA,0.154
8,TTAATCTTCGATAAAATTGCGA,-0.173
9,TTAACTTTGATATTCGCTCAAA,-0.537
10,TAGTAGTTTGTTGTTGTTGTTT,-0.802
11,TTGAGTCTAAAGTCGACTCAAA,-1.13

# Molecular target: SPAM1
# Test: as above
# Conditions: shRNA
row,Sequence,sensor-assay potency score (higher = more potent)
1,TATTGTAACACCTTGCCCGGTG,-0.194
2,ATACTAACAATGAACATTGTGG,-0.0586
3,TTTATTTCTACATTGAAGCAAC,-0.796
4,TTGAATAGCAAAATTATCTGGG,0.668
5,TTTCATTCCACAACCAGCTGAG,0.0511
6,TTTTCCTTATACACACTCCTTG,-0.634
7,TAATTGTCTAGGAGCAAGCAAG,-1.53
8,TTGAGGTTCTTCTGTCTCCATG,-1.06
9,TTTCCTTATACACACTCCTTGC,-0.862
10,TCTATCTTTGTAACTTGCCTTC,-0.492
11,TAACAATGAACATTGTGGCAGA,-0.131
